Source: PubChem BioAssay (National Center for Advancing Translational Sciences (NCATS))
Gal4-VP16 FLuc = VP16 counterscreen qHTS for inhibitors of ROR gamma transcriptional activity; Drosophila S2 Gal4-VP16 UAS-luciferase, luminescence, 20 h; Potency, µM (doses to about 53.6 µM), hits mostly inhibitors; hit rate 3.5% among 310,000; AID 2546, 2010;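 note: Gal4-VP16 expression switched on by copper sulfate through the metallothionein promoter; nearly all actives have a fitted effect of over 50% in size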
TDP1 cell noCPT = qHTS for Inhibitors of human tyrosyl-DNA phosphodiesterase 1 (TDP1): qHTS in cells in absence of CPT. DT40 Tdp1-/- hTDP1 cells, no CPT, ATP luminescence, 48 h. Potency, µM (highest dose often 46.2 µM), actives largely listed as inhibitors. hit rate 15% among 420,000; note: nearly all actives have a fitted effect of over 55% in size
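Compound effects on proliferation are scored in DT40 Tdp1-/-;hTDP1 cells in the absence of CPT. ATP levels (CellTiter-Glo luminescence) are recorded after a ≥48 hr, 37 °C incubation.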
DT40 TDP1 CPT = qHTS for Inhibitors of human tyrosyl-DNA phosphodiesterase 1 (TDP1): qHTS in cells in presence of CPT; hit rate 12% among 420,000; chicken DT40 Tdp1-/-;hTDP1 cells + 20 nM CPT, ATP luminescence, 48 h; Potency, µM (titrated, usually from 46.2 µM), actives largely listed as inhibitors; note: nearly all actives have a fitted effect of over 55% in size
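Cell growth measured by CellTiter-Glo luminescence after a minimum 48 h, 37 C compound exposure with 20 nM CPT in Tdp1-knockout DT40 cells stably expressing hTDP1, seeded 400/well; qHTS titration format.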
RORgamma inh = qHTS for inhibitors of ROR gamma transcriptional activity; Nuclear receptor ROR-gamma (Mus musculus), P51450; hit rate 5.4% among 310,000; Drosophila S2 Gal4-RORgamma UAS-luciferase reporter, 20 h; Potency, µM (top dose mostly 53.6 µM), usual class: inhibitors; note: nearly all actives have a fitted effect of over 60% in size
Target sequence (P51450 whole entry, looked up, the tested form may be a part): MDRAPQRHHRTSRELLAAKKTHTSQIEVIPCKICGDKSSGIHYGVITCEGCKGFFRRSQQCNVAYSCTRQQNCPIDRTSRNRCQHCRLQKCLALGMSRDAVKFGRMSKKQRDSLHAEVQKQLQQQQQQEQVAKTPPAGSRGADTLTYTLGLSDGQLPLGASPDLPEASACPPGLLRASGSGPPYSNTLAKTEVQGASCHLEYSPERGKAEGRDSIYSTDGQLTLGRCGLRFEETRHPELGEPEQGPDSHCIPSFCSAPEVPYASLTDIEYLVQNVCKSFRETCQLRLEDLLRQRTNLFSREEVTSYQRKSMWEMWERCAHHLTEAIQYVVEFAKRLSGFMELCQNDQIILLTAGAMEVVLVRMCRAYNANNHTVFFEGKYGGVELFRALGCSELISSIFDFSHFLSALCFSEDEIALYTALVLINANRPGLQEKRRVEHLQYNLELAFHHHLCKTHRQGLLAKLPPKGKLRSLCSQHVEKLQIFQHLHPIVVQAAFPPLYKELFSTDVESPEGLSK
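Stably transfected Drosophila Schneider cells are the test system, with ROR gamma fused to Gal4 and luciferase under UAS control; luminescence is read after 20 hr of 700 uM copper sulfate induction at ambient temperature.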
TDP1 block = qHTS Assay for Inhibitors of Tyrosyl-DNA Phosphodiesterase (TDP1); recombinant TDP1, AlphaScreen DNA substrate cleavage; Potency, µM (titrated, usually from 130 µM), actives largely listed as inhibitors; hit rate 0.28% among 350,000; AID 485290, 2010; note: nearly all actives have a fitted effect of over 40% in size
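Steps: enzyme plus compound, 15 min RT; add biotin/phosphotyrosine-FITC oligonucleotide (15 nM final), react 5 min; add donor/acceptor beads (10 ug/ml final), 10 min; read AlphaScreen. Tdp1 at 1 nM final.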
Each line names hits and unclear results; the compound was inactive in the other large screens. Most compounds without a hit are left out; they make up all but 19% or so of the library. Calls come from the whole dose curve; as a rule, active = well fitted curve in the direction sought with a large enough effect; inconclusive = small, poorly fitted or top-dose-only effect, or another doubt; inactive = no such curve, though single readings can be large; an effect the other way counts as inactive or inconclusive.

O=C(NCCCN1CCCC1=O)c1ccc2c(=O)n(Cc3ccco3)c(=S)[nH]c2c1	TDP1 cell noCPT inconclusive, DT40 TDP1 CPT 16µM, RORgamma inh inconclusive
O=C(c1cc2c([nH]c1=O)CCCC2)N1CCc2c([nH]c3ccccc23)C1c1ccccc1F (stereo not given)	DT40 TDP1 CPT inconclusive
COc1cc(C(C)=O)ccc1Oc1ncnc2c1cnn2-c1ccccc1	TDP1 cell noCPT inconclusive, DT40 TDP1 CPT inconclusive
Cc1cccnc1NC(=S)NCCc1ccccc1	Gal4-VP16 FLuc 10µM, TDP1 cell noCPT 21µM, DT40 TDP1 CPT inconclusive, RORgamma inh 2.8µM
COc1ccc(N2CCN(C(=O)CCNS(=O)(=O)c3ccc(C)cc3)CC2)cc1	TDP1 cell noCPT inconclusive, DT40 TDP1 CPT inconclusive (no result: Gal4-VP16 FLuc, RORgamma inh)
Cc1cccc(NS(=O)(=O)c2cc(NC(=O)CC(=O)c3ccc([N+](=O)[O-])cc3)ccc2C)c1	none (no result: TDP1 cell noCPT, DT40 TDP1 CPT)
COc1ccc(-c2noc(COc3ccccc3OC)n2)cc1OC	TDP1 cell noCPT inconclusive, DT40 TDP1 CPT 16µM
CCCCNC(=O)COC(=O)c1c2c(nc3ccccc13)/C(=C/c1cccs1)CC2	Gal4-VP16 FLuc inconclusive, TDP1 cell noCPT inconclusive, DT40 TDP1 CPT 23µM, RORgamma inh inconclusive
CC(=O)Nc1ccc(S(=O)(=O)NCCC(=O)OCC(=O)N2CCN(C(=O)c3ccco3)CC2)cc1	TDP1 block 40µM
Cc1c(C(=O)N2CCCC(c3ccccc3)C2)sc2ncnc(NCCc3ccccn3)c12 (stereo not given)	none (no result: Gal4-VP16 FLuc, RORgamma inh, TDP1 block)
CCCCNC(=O)c1[nH]c(C)c(C(C)=O)c1C	none
CCCOc1ccccc1C1CC(=O)NC(C)=C1C(=O)OCC(C)C (stereo not given)	TDP1 cell noCPT 16µM, DT40 TDP1 CPT 21µM
CS(=O)(=O)c1ccc(-c2nnc(NC(=O)C3=COCCO3)o2)cc1	none (no result: Gal4-VP16 FLuc, RORgamma inh, TDP1 block)
COc1ccc(C2SCCN2C(=S)Nc2cccc(Cl)c2)cc1 (stereo not given)	Gal4-VP16 FLuc inconclusive, TDP1 cell noCPT 16µM, DT40 TDP1 CPT inconclusive, RORgamma inh inconclusive
CCOc1ccccc1NC(=O)c1c(NC(=O)c2ccccc2C)sc2c1CCC(C)C2 (stereo not given)	none (no result: Gal4-VP16 FLuc, RORgamma inh)
CC(=O)Nc1ccc(S(=O)(=O)N2CCN(c3nc4ccccc4n3CC(C)C)CC2)cc1	TDP1 cell noCPT inconclusive, RORgamma inh inconclusive (no result: TDP1 block)
O=C(O)C(=Cc1ccnc2ccccc12)C(=O)O	none (no result: Gal4-VP16 FLuc, RORgamma inh, TDP1 block)
CN(C)S(=O)(=O)c1cccc(NC(=O)c2ccc(N3CCOCC3)c([N+](=O)[O-])c2)c1	TDP1 cell noCPT inconclusive, DT40 TDP1 CPT 16.4µM, RORgamma inh inconclusive
Cc1nnc(NC(=O)CSc2nc3ccccc3o2)s1	TDP1 cell noCPT inconclusive
Cc1ccc(C(=O)Nc2ncc(Cc3ccccc3)s2)o1	Gal4-VP16 FLuc inconclusive, RORgamma inh 11µM
COc1cc([C@H]2[C@@H]3CCCC[C@]3(O)CCN2CC(=O)Nc2ccc(C)cc2C)ccc1O	TDP1 cell noCPT inconclusive, DT40 TDP1 CPT inconclusive
O=C(NCCc1csc(-c2ccccc2)n1)c1ccco1	TDP1 cell noCPT inconclusive, DT40 TDP1 CPT 18µM (no result: TDP1 block)
C/C(=N\Nc1nc(C(C)(C)C)cs1)c1ccc(O)cc1	Gal4-VP16 FLuc 10µM, TDP1 cell noCPT 18µM, RORgamma inh inconclusive
COc1ccc(CN2CNc3nc4ccccc4n3C2)cc1	DT40 TDP1 CPT inconclusive
COc1ccc2c(c1)CC/C2=N\OC(=O)c1ccccc1C	Gal4-VP16 FLuc inconclusive, RORgamma inh 4µM
CCN(CC(=O)Nc1ccc(S(=O)(=O)N2CCOCC2)cc1)Cc1ccccc1	none (no result: Gal4-VP16 FLuc, RORgamma inh, TDP1 block)
Cc1ccc(C(=O)N2CCCC(Nc3ccc(F)c(F)c3)C2)cn1 (stereo not given)	none
COc1ccc(-c2oc3cc(O)c(OC)c(O)c3c(=O)c2OC)cc1	TDP1 cell noCPT 13µM, DT40 TDP1 CPT 10µM, RORgamma inh inconclusive (no result: TDP1 block)
Cn1c(=O)c2ccccc2n2c(CCl)nnc12	TDP1 cell noCPT 15µM, DT40 TDP1 CPT 12µM
CCOc1ccc(CNc2nc3ccccc3n2CCN2CCOCC2)cc1	TDP1 cell noCPT 20.6µM, DT40 TDP1 CPT inconclusive
COc1ccc([N+](=O)[O-])cc1N(CC(=O)NCCSc1ccc(C)cc1)S(C)(=O)=O	none
CSCC[C@H](NC(=O)[C@H](CCCN=C(N)N)NC(=O)[C@@H]1CCCN1C(=O)[C@H](Cc1ccccc1)NC(=O)[C@H](C)NC(=O)[C@H](CC(C)C)NC(=O)[C@H](Cc1ccc(O)cc1)NC(=O)[C@H](CC(N)=O)NC(=O)[C@@H](N)CCSC)C(N)=O	none (no result: TDP1 cell noCPT, DT40 TDP1 CPT)
CC(C)C[C@H]1CNC(=S)N1C[C@H]1CCCN1C[C@H](CC(C)C)N1C[C@H](Cc2ccc(O)cc2)N(CC2CCCCCC2)C1=S	TDP1 cell noCPT 8.2µM, DT40 TDP1 CPT 16.4µM (no result: Gal4-VP16 FLuc, RORgamma inh, TDP1 block)
Cc1cccc(NC(=O)c2cc(S(=O)(=O)N3CCN(c4ccccc4F)CC3)ccc2F)c1C	TDP1 cell noCPT inconclusive, DT40 TDP1 CPT inconclusive (no result: Gal4-VP16 FLuc, RORgamma inh)
COc1cccc(/C=C/C(=O)OCC(=O)NCc2ccc(Cl)cc2)c1	TDP1 cell noCPT inconclusive, DT40 TDP1 CPT inconclusive
COc1ccc(OC)c(NC(=O)CSCc2cnn(-c3ccccc3)c2-n2cccc2)c1	TDP1 cell noCPT 16µM, DT40 TDP1 CPT inconclusive
COc1ccc(-c2n[nH]c(=S)n2-c2ccccc2C)cc1OC	Gal4-VP16 FLuc inconclusive, RORgamma inh 11µM
COc1cccc2sc(N3CCN(C(=O)CS(=O)(=O)c4ccc(Cl)cc4)CC3)nc12	TDP1 cell noCPT 18µM, DT40 TDP1 CPT 16µM (no result: Gal4-VP16 FLuc, RORgamma inh)
Cc1cc(C)c(C)c(S(=O)(=O)N2CCC(C(=O)NCc3ccco3)CC2)c1C	none (no result: Gal4-VP16 FLuc, RORgamma inh)
Cc1ccccc1Cn1nc(C)c(NC(=O)C2c3ccccc3Oc3ccccc32)c1C	TDP1 cell noCPT 15µM, DT40 TDP1 CPT 12µM
CC(C)c1ccc(/C=c2\sc3n(c2=O)C(N)=C(C#N)C(c2ccc(C(C)C)cc2)C=3C(N)=O)cc1 (stereo not given)	TDP1 cell noCPT 7.31µM, DT40 TDP1 CPT 5.8µM (no result: Gal4-VP16 FLuc, RORgamma inh, TDP1 block)
O=C(C[C@H]1C/C=C\C[C@H](NC(=O)OCC2c3ccccc3-c3ccccc32)C(=O)O[C@@H](c2ccccc2)CNC1=O)NCCO	TDP1 cell noCPT 10µM, DT40 TDP1 CPT 9.2µM (no result: Gal4-VP16 FLuc, RORgamma inh)
Cc1ccc(C(C(=O)NCc2ccco2)N(C(=O)CNC(=O)c2cccs2)c2c(C)cc(C)cc2C)cc1 (stereo not given)	TDP1 cell noCPT 10µM, DT40 TDP1 CPT 10µM, RORgamma inh inconclusive
O=C(/C=C/c1ccc(OC(F)F)cc1)OCC(=O)N1CCN(C(=O)c2ccco2)CC1	TDP1 cell noCPT inconclusive, DT40 TDP1 CPT inconclusive
CSc1ccc(CCNC(=O)CCCn2nc(C)c3sc4ccccc4c3c2=O)cc1	TDP1 cell noCPT inconclusive, DT40 TDP1 CPT 14.6µM (no result: Gal4-VP16 FLuc, RORgamma inh)
COc1cc2c3nnc(-c4ccc(F)cc4)c-3cn(Cc3cccc(F)c3)c2cc1OC	TDP1 cell noCPT 2.6µM, DT40 TDP1 CPT 2.3µM, RORgamma inh inconclusive
Cc1nc(SCC(=O)c2cccc([N+](=O)[O-])c2)n[nH]1	Gal4-VP16 FLuc inconclusive, TDP1 cell noCPT inconclusive, DT40 TDP1 CPT inconclusive, RORgamma inh 13µM
Cc1cc(C)cc(-n2c(SCC(=O)Nc3cccc(S(=O)(=O)NC4=NCCCCC4)c3)nc3ccccc3c2=O)c1	TDP1 cell noCPT inconclusive, DT40 TDP1 CPT 18µM
